Data reported in the supplement of paper PMC10849652.
About 8,800 targets were measured; listed, in parts, are those with a hit and a random draw of the rest. About 0.5% of all pairs of compound and target were hits. A number with no mark means an inactive call.

Tests used:
Experiment in all cases: log2 fold change, soluble protein after heating vs DMSO (PISA); higher = thermal stabilisation; K562 lysate, 10 uM; active = over 0.2 and 3.5 SD of the protein, either way, in both replicates (recomputed)
vemurafenib = compound: CCCS(=O)(=O)Nc1ccc(F)c(C(=O)c2c[nH]c3ncc(-c4ccc(Cl)cc4)cc23)c1F [vemurafenib]
How it was run: (§1)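 Dounce homogenisation of K562 pellets in PBS pH 7.4 with 1 mM MgCl2 produced a crude extract, used at 1 mg/mL protein. Exposure to 10 μM compound lasted 30 min, and aliquots were then heated for 3 min across 48°C-58°C, pooled and brought to 0.5% NP-40 at 4°C. The supernatant after 21,000xg for 90 min was quantified by TMTpro 16plex LC-MS/MS with channel sums equalised. Duplicate values are given as log-two fold change in thermal stability relative to solvent controls.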

[1] = compound: CCCS(=O)(=O)Nc1ccc(F)c(C(=O)c2c[nH]c3ncc(Cl)cc23)c1F
How it was run: as §1

barasertib = compound: CCN(CCCOc1ccc2c(Nc3cc(CC(=O)Nc4cccc(F)c4)[nH]n3)ncnc2c1)CCOP(=O)(O)O [barasertib]
How it was run: as §1

[2] = compound: CC[C@@H]1C(=O)N(C)c2cnc(Nc3ccc(C(=O)NC4CCN(C)CC4)cc3OC)nc2N1C1CCCC1
How it was run: as §1

volasertib = compound: CC[C@@H]1C(=O)N(C)c2cnc(Nc3ccc(C(=O)N[C@H]4CC[C@H](N5CCN(CC6CC6)CC5)CC4)cc3OC)nc2N1C(C)C [volasertib]
How it was run: as §1

[3] = compound: CCn1c(C(=O)N(C2CC2)C2CC2)cc2c3c(ncn3C)c(Nc3cc(C)n(C)n3)nc21
How it was run: as §1

[4] = compound: CCn1cc(-c2ccnc3[nH]c(-c4cccc(CN(C)C)c4)cc23)c(-c2ccc(NC(=O)N(C)C)cc2)n1
How it was run: as §1

[5] = compound: CN1CCC(CNc2ccc3ncc(-c4cccc(OC(F)(F)F)c4)n3n2)CC1
How it was run: as §1

saracatinib = compound: CN1CCN(CCOc2cc(OC3CCOCC3)c3c(Nc4c(Cl)ccc5c4OCO5)ncnc3c2)CC1 [saracatinib]
How it was run: as §1

sotrastaurin = compound: CN1CCN(c2nc(C3=C(c4c[nH]c5ccccc45)C(=O)NC3=O)c3ccccc3n2)CC1 [sotrastaurin]
How it was run: as §1

alvocidib = compound: CN1CC[C@H](c2c(O)cc(O)c3c(=O)cc(-c4ccccc4Cl)oc23)[C@H](O)C1 [alvocidib]
How it was run: as §1

Tubastatin A = compound: CN1CCc2c(c3ccccc3n2Cc2ccc(C(=O)NO)cc2)C1 [Tubastatin A]
How it was run: as §1

[6] = compound: CNC(=O)C1=CC=CC=C1NC2=NC(=NC=C2Cl)NC3=C(C=C(C=C3)N4CCOCC4)OC
How it was run: as §1

defactinib = compound: CNC(=O)c1ccc(Nc2ncc(C(F)(F)F)c(NCc3nccnc3N(C)S(C)(=O)=O)n2)cc1 [defactinib]
How it was run: as §1

[7] = compound: CNc1nc(-c2ccc3c(N)n[nH]c3c2)cc(N2C[C@@H](C(=O)NC3CCCCC3)CC[C@H]2C)n1
How it was run: as §1

encorafenib = compound: COC(=O)N[C@@H](C)CNc1nccc(-c2cn(C(C)C)nc2-c2cc(Cl)cc(NS(C)(=O)=O)c2F)n1 [encorafenib]
How it was run: as §1

[8] = compound: COC(=O)[C@H](CCSC)NC(=O)C1=C(C=C(C=C1)NC[C@H](CS)N)C2=CC=CC=C2
How it was run: as §1

alisertib = compound: COc1cc(Nc2ncc3c(n2)-c2ccc(Cl)cc2C(c2c(F)cccc2OC)=NC3)ccc1C(=O)O [alisertib]
How it was run: as §1

[9] = compound: COc1cc2nc(-c3cc(F)ccc3O)nc(N[C@@H]3CNC[C@H]3C(C)(C)O)c2cc1OC
How it was run: as §1

gefitinib = compound: COc1cc2ncnc(Nc3ccc(F)c(Cl)c3)c2cc1OCCCN1CCOCC1 [gefitinib]
How it was run: as §1

Sequence of UniProt Q12873 (Q12873 whole entry, looked up): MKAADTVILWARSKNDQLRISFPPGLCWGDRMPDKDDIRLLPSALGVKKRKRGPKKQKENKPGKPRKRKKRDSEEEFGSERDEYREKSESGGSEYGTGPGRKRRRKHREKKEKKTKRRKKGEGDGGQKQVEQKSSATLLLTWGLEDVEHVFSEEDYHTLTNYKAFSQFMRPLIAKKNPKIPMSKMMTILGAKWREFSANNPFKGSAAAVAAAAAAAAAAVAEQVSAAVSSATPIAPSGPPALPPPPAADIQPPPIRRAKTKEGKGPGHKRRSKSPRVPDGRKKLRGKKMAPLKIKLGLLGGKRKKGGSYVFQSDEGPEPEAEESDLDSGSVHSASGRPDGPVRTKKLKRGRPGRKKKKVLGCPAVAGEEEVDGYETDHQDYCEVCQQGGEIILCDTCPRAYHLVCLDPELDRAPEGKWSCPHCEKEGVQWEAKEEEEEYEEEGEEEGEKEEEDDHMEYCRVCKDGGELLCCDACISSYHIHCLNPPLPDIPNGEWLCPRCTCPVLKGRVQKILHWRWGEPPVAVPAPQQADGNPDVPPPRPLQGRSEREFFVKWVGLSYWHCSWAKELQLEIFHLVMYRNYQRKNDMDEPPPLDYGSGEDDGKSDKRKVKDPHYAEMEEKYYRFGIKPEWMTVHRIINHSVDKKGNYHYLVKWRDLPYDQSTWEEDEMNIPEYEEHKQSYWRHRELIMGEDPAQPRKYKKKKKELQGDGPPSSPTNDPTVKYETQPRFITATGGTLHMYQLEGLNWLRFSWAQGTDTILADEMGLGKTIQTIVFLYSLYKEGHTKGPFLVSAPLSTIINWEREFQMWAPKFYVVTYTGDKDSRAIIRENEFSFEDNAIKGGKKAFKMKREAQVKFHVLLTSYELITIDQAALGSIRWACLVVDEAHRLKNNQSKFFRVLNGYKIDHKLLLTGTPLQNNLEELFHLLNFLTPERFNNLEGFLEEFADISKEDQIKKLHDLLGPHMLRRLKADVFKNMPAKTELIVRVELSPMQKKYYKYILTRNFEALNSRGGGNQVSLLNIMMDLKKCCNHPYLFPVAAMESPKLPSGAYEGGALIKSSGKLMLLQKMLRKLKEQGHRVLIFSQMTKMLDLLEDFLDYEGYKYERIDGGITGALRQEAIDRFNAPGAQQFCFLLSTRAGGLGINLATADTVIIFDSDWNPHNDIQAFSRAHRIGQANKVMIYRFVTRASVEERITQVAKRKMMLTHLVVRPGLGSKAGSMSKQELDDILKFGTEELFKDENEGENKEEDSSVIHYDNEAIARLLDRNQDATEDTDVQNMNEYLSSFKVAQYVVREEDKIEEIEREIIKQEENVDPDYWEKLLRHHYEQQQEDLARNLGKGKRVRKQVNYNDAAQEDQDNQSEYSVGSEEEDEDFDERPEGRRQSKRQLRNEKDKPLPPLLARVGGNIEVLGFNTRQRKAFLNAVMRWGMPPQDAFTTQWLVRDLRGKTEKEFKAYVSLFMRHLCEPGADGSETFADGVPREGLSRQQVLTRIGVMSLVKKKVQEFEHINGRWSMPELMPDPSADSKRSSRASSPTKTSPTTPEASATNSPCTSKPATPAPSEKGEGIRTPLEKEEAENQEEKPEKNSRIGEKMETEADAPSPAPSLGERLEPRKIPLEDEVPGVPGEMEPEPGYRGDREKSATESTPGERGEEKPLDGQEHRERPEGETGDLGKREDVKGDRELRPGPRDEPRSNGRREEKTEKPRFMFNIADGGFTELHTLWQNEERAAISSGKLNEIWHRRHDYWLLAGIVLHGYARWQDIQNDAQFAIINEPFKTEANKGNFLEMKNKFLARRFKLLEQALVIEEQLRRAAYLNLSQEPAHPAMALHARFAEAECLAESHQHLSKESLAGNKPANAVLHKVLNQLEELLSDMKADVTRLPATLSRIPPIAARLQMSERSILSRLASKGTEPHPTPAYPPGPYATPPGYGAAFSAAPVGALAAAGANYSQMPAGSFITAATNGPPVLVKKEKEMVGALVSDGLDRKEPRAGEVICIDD
Sequence of UniProt Q13535 (Q13535 whole entry, looked up): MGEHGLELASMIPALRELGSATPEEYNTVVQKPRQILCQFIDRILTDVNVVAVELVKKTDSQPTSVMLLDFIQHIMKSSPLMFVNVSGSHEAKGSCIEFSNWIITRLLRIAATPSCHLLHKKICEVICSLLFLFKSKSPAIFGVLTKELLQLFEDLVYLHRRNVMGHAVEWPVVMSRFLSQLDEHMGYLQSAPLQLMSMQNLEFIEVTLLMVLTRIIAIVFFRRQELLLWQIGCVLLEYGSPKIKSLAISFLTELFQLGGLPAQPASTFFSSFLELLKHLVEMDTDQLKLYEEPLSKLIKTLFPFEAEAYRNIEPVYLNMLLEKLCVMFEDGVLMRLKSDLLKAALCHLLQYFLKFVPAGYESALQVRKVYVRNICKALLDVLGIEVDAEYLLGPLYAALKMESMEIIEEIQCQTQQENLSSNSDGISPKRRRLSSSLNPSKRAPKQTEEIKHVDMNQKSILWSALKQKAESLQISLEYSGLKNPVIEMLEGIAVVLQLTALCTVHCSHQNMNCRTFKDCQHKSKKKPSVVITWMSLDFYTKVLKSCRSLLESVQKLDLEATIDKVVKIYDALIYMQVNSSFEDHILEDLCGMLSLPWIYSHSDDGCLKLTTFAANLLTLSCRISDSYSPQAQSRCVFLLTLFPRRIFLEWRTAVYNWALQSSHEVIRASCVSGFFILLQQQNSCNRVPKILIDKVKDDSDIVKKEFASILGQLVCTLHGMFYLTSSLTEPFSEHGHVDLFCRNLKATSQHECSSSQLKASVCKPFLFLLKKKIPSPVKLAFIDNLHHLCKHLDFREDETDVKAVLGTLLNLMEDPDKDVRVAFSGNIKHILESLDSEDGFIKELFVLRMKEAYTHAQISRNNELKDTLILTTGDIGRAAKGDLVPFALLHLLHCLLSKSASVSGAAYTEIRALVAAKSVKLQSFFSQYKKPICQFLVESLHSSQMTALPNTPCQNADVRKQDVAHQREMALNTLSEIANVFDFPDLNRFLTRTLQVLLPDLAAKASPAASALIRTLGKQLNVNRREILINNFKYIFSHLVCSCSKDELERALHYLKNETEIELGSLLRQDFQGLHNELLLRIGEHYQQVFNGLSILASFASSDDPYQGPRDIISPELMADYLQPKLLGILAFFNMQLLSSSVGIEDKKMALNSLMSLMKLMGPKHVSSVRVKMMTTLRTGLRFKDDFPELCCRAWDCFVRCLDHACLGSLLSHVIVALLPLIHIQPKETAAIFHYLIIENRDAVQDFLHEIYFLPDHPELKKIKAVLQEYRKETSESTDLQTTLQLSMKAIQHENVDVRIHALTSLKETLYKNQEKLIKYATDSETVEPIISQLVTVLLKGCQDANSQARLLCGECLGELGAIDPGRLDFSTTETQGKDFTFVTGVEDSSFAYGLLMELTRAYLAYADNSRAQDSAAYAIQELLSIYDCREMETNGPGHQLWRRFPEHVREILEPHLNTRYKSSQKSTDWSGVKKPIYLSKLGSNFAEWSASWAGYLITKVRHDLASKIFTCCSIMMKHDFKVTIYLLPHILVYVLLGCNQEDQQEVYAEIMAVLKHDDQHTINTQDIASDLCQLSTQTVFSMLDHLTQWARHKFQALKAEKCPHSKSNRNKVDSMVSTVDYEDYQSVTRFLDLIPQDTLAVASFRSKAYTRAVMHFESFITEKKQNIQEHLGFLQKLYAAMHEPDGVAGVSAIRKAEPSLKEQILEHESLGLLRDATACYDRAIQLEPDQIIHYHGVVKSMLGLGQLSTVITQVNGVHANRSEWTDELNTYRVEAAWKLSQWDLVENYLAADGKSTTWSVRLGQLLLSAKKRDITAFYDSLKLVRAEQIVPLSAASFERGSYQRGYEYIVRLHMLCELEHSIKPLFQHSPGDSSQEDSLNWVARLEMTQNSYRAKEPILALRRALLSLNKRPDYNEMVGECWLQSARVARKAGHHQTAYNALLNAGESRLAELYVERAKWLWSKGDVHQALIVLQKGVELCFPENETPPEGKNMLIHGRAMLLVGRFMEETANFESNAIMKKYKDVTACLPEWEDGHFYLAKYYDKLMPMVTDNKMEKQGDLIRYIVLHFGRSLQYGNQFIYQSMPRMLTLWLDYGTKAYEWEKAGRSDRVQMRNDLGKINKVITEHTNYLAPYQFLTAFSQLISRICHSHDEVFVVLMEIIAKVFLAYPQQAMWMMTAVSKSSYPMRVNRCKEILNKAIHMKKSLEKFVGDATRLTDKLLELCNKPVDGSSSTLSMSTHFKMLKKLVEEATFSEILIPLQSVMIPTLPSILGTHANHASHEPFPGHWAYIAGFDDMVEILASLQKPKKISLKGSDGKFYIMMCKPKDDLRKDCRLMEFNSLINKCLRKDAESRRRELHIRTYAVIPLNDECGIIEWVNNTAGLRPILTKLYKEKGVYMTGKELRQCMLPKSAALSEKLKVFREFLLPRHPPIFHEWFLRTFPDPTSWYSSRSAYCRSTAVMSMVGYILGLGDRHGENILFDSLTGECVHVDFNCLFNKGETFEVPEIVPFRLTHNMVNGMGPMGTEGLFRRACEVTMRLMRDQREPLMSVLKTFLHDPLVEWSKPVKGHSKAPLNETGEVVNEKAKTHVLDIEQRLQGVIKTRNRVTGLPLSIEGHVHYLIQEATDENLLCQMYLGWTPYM
Sequence of UniProt Q8NBU5 (Q8NBU5 whole entry, looked up): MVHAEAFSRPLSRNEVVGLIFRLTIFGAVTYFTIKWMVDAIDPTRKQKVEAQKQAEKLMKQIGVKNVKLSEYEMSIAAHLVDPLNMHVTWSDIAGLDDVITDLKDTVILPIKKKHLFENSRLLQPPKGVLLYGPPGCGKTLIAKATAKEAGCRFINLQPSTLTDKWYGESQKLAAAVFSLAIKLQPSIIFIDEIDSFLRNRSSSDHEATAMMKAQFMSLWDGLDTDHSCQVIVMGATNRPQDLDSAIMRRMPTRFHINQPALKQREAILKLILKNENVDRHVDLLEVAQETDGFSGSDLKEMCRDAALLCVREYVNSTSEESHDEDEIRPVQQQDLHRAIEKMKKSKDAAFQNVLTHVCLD
Sequence of UniProt O15155 (O15155 whole entry, looked up): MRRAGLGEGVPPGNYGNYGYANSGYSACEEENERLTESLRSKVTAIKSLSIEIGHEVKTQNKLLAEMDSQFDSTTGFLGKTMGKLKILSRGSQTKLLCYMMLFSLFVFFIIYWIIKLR

Row | Target | log2 fold change (vemurafenib) | log2 fold change [1] | log2 fold change (barasertib) | log2 fold change [2] | log2 fold change (volasertib) | log2 fold change [3] | log2 fold change [4] | log2 fold change [5] | log2 fold change (saracatinib) | log2 fold change (sotrastaurin) | log2 fold change (alvocidib) | log2 fold change (Tubastatin A) | log2 fold change [6] | log2 fold change (defactinib) | log2 fold change [7] | log2 fold change (encorafenib) | log2 fold change [8] | log2 fold change (alisertib) | log2 fold change [9] | log2 fold change (gefitinib)
1 | CAMKK2 (UniProt Q96RR4) | -0.07 | -0.026 | 0.003 | 0.176 | 0.075 | 0.057 | 0.003 | 0.002 | -0.017 | 0.069 | -0.018 | -0.123 | 0.277 (active) | 0.059 | -0.113 | -0.013 | 0.018 | -0.01 | 0.019 | 0.021
2 | ATP2B4 (UniProt P23634) | 0.002 | -0.002 | 0.026 | -0.027 | -0.004 | -0.019 | -0.185 | 0.145 | 0.024 | 0.009 | -0.116 | 0.015 | -0.006 | -0.043 | 0.001 | 0.021 | -0.041 | -0.104 | 0.009 | 0.023
3 | ATAD1 (UniProt Q8NBU5) | 0.052 | -0.072 | -0.008 | 0.024 | -0.018 | -0.041 | -0.04 | -0.03 | -0.031 | 0.06 | -0.047 | -0.016 | 0.045 | -0.054 | 0.006 | -0.049 | -0.042 | -0.119 | 0.039 | 0.22
4 | BAG4 (UniProt O95429) | -0.055 | 0 | 0.048 | 0.004 | -0.003 | 0.036 | -0.037 | 0.102 | 0.018 | -0.043 | 0.04 | -0.096 | -0.01 | -0.001 | 0.023 | -0.032 | 0.005 | -0.023 | 0.003 | 0.039
5 | BCKDHB (UniProt P21953) | 0.068 | 0.032 | 0.065 | -0.102 | -0.079 | -0.064 | 0.022 | -0.02 | -0.012 | 0.129 | 0.062 | 0.011 | 0.008 | -0.008 | -0.031 | -0.074 | 0.107 | -0.019 | -0.015 | -0.024
6 | ATR (UniProt Q13535) | 0.059 | 0.013 | 0 | 0.017 | -0.13 | 0.018 | -0.307 | 0.337 | 0.018 | 0.081 | -0.134 | -0.067 | 0.029 | -0.07 | -0.001 | 0.045 | -0.193 | 0.115 | 0.077 | 0.052
7 | BLM (UniProt P54132) | 0.007 | 0.013 | -0.071 | -0.063 | -0.029 | 0.054 | 0.247 | -0.14 | -0.014 | -0.01 | 0.082 | -0.07 | 0.071 | 0.031 | 0.001 | 0.043 | 0.018 | -0.025 | -0.006 | -0.054
8 | ATE1 isoform 2 (UniProt O95260) | 0.118 | -0.006 | 0.069 | 0.019 | -0.013 | 0.014 | 0.032 | 0.126 | 0.006 | -0.016 | -0.116 | -0.008 | 0.036 | 0 | 0.038 | -0.013 | 0.109 | 0.021 | 0.004 | -0.038
9 | CDK2 (UniProt P24941) | -0.012 | 0.012 | -0.01 | -0.059 | -0.025 | 0.008 | -0.055 | 0.167 | -0.017 | 0.09 | 0.304 (active) | 0.021 | 0.08 | 0.196 | 0.048 | 0.016 | -0.012 | -0.01 | 0.072 | -0.012
10 | C15orf41 (UniProt Q9Y2V0) | 0.151 | 0.005 | 0.095 | -0.089 | 0.041 | -0.049 | -0.143 | 0.037 | -0.018 | -0.016 | -0.002 | -0.036 | 0.039 | -0.13 | 0.002 | 0.126 | -0.043 | 0.023 | 0.09 | 0.006
11 | CARD9 (UniProt Q9H257) | 0.03 | 0.026 | 0.008 | 0.068 | -0.001 | 0.011 | -0.036 | 0.013 | 0.014 | -0.01 | -0.011 | -0.099 | 0.043 | 0.05 | 0.038 | -0.06 | 0.068 | -0.004 | 0.009 | -0.021
12 | BET1 (UniProt O15155) | 0.107 | -0.012 | 0.028 | -0.019 | 0.032 | -0.021 | 0.044 | -0.009 | 0.031 | -0.033 | 0.07 | -0.038 | 0.033 | 0.058 | 0.027 | -0.062 | -0.214 (active) | -0.023 | -0.022 | -0.045
13 | CENPQ (UniProt Q7L2Z9) | 0.069 | -0.167 | 0.038 | -0.023 | -0.115 | -0.084 | -0.44 (active) | 0.095 | 0.033 | 0.023 | -0.122 | -0.016 | 0.032 | -0.085 | 0.055 | 0.169 | 0.025 | 0 | -0.068 | 0.091
14 | CCNC (UniProt P24863) | 0.22 | 0.046 | -0.026 | -0.017 | -0.079 | 0.029 | -0.211 | 0.135 | -0.001 | -0.062 | 0.182 | -0.079 | -0.018 | -0.073 | -0.052 | 0.041 | 0.039 | 0.009 | -0.05 | 0.017
15 | C12orf45 (UniProt Q8N5I9) | -0.015 | -0.017 | -0.022 | 0.009 | 0.008 | 0.023 | -0.243 | 0.116 | -0.022 | -0.026 | -0.13 | 0.007 | 0.004 | -0.042 | 0.036 | 0.05 | -0.06 | 0.016 | 0.01 | 0.011
16 | CHD3 isoform 3 (UniProt Q12873) | -0.033 | 0.009 | 0.035 | -0.02 | -0.018 | -0.039 | -0.066 | -0.027 | 0.001 | 0.004 | 0.003 | -0.074 | 0.015 | 0.006 | 0.02 | 0.029 | 0.085 | 0.047 | 0.01 | -0.014
